Data taken from PubChem BioAssay.
Calls of active or inactive are those of the source.

Legend:
[1] = tested on: PRMT1 (protein arginine N-methyltransferase 1); assay: PRMT1 binders on small-molecule microarrays, primary screen, biochemical, small-molecule microarray, 635 nm fluorescence (AID 1088); conditions: small-molecule microarray binding, higher = more signal;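 note: binding of Prmt1 protein to compounds spotted on small-molecule microarray slides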
[2] = yeast growth modulation, basal conditions, primary screen, YJM789 clinical isolate, OD600, 24 h (AID 1089);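 note: growth of clinical yeast isolate S. cerevisiae YJM 789 seeded 1000 cells per well; test concentration not given here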; conditions: S. cerevisiae YJM789 growth, higher = more signal, called active from +8 up or from −8 down
[3] = fission yeast growth modulation, primary screen, strain 972, OD600, 24 h, no modulator (AID 1090);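 note: basal condition with compound alone and no growth modifier present; test concentration not given here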; conditions: S. pombe 972 growth, higher = more signal, called active from +8 up or from −8 down
[4] = S. cerevisiae growth modulation with rapamycin, primary screen, strain BY4716, OD600, 96 h (AID 1091); conditions: higher = more signal, called active from +8 up or from −8 down; note: test concentration not given here
[5] = target: Torsin-1A-interacting protein 2 (Homo sapiens) (UniProt Q8NFQ8); assay: LULL1 binders on small-molecule microarray, primary screen, cell lysate, human LULL1 lysate, 635/667 nm fluorescence (AID 1092); conditions: hLULL1 lysate binding, 635 nm fluorescence, higher = more signal;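 note: probe is lysate of COS7 cells overexpressing human LULL1; score merges per-feature 667 nm fluorescence with signal-to-noise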
Sequence of Torsin-1A-interacting protein 2 (Homo sapiens) (Q8NFQ8 whole entry, looked up): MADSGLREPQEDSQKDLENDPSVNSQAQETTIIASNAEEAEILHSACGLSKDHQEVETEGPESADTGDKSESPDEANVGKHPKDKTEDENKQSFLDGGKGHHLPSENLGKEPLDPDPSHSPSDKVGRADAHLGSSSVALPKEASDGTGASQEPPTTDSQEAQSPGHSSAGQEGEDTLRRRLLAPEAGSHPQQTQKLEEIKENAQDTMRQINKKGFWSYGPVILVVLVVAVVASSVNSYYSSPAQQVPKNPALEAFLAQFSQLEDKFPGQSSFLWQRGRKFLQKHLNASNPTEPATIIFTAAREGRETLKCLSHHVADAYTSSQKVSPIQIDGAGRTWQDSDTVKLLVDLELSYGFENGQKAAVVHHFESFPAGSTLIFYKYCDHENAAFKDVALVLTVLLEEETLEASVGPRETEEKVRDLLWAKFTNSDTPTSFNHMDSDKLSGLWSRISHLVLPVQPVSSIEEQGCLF

[6] = E. coli growth modulation, two-sided OD650, primary screen, E. coli filamentation project, strain DRC41, 24 h (AID 1093); conditions: OD650, 24 h, higher = more signal, called active from +8 up or from −8 down;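 note: MC1000 strain lacking acrAB efflux and sulA so SOS filamentation is blocked; test concentration not given here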
[7] = small-molecule microarray binders of probe aLefty2, primary screen, biochemical, biotinylated probe, 635/667 nm fluorescence (AID 1094); conditions: higher = more signal;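 note: score merges spot fluorescence near 667 nm with spot signal-to-noise ratio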
[8] = tested on: Noggin (protein binding on small-molecule microarray); assay: Noggin binders on small-molecule microarray, primary screen, biochemical, 635/667 nm fluorescence (AID 1095); conditions: 635 nm fluorescence, higher = more signal;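 note: score merges 667 nm feature fluorescence with signal to noise over triplicate slides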
[9] = target: Neurogenic locus notch homolog protein 3 (Homo sapiens) (UniProt Q9UM47); assay: NOTCH3 binders on small-molecule microarray, primary screen, biochemical, 635/667 nm fluorescence (AID 1096); conditions: NOTCH3 binding, 635 nm fluorescence, higher = more signal
Sequence of Neurogenic locus notch homolog protein 3 (Homo sapiens) (Q9UM47 whole entry, looked up): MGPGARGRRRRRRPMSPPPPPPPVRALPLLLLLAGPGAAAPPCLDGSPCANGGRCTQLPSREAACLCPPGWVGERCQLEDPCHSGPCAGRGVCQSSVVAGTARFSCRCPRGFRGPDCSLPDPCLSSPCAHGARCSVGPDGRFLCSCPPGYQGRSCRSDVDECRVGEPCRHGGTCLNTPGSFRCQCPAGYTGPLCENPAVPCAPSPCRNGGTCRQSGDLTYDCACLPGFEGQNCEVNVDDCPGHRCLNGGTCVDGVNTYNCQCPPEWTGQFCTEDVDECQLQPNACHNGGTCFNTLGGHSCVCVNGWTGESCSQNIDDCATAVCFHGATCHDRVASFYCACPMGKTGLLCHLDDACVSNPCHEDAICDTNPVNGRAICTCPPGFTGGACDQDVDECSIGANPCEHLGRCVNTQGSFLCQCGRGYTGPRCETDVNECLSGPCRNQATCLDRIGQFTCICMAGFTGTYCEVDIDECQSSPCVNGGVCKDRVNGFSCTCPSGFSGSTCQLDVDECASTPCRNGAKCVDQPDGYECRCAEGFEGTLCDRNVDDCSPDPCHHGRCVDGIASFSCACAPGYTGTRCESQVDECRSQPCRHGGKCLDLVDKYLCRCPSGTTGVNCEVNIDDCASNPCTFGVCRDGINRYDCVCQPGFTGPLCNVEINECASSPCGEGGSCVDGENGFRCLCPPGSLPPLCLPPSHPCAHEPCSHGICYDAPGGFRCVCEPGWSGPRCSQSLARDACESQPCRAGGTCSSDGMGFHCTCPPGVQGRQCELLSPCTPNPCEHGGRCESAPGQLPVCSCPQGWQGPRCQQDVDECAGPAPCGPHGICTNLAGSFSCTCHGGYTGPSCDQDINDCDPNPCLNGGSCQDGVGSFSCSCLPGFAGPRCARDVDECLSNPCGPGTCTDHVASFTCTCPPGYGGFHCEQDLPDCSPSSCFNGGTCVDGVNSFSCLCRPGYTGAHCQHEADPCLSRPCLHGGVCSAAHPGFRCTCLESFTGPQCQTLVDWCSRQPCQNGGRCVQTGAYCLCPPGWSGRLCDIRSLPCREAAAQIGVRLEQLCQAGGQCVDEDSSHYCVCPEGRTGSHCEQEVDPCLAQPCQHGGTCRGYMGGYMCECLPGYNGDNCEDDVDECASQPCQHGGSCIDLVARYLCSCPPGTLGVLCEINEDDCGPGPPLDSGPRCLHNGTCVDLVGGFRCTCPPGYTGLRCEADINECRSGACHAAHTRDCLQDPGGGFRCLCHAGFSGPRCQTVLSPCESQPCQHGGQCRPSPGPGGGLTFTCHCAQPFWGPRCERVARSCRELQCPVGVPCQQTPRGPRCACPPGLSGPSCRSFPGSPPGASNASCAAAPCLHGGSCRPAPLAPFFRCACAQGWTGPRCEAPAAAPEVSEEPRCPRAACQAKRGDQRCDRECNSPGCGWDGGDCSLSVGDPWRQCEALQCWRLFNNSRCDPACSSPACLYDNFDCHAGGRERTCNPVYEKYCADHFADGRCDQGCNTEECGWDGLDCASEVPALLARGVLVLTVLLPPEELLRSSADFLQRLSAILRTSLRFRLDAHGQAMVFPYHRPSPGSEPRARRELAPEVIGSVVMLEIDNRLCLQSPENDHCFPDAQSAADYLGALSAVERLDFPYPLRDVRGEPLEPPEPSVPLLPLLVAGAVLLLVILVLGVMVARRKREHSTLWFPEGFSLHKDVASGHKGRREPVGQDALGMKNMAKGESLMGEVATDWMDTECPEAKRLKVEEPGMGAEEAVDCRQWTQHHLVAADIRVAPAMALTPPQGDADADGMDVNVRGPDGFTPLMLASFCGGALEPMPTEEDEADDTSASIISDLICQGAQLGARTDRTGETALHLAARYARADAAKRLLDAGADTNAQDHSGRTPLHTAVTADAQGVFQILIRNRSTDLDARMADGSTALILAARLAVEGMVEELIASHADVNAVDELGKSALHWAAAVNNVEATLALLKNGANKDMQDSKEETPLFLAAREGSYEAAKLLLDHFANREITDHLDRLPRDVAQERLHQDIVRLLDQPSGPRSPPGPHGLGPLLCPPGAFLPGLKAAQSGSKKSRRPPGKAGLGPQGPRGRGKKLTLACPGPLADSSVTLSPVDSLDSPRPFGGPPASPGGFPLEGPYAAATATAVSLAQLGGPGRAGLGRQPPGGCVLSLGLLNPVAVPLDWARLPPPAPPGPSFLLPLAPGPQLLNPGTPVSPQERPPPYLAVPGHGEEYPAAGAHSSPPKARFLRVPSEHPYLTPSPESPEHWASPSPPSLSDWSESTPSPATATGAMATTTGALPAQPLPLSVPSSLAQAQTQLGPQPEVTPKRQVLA

[10] = small-molecule microarray binders of probe aEGFR, primary screen, biochemical, biotinylated probe, 635/667 nm fluorescence (AID 1097); conditions: higher = more signal;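 note: probe is a biotinylated anti-EGFR antibody binding compounds printed on slides; score combines fluorescence near 667 nm and signal to noise of each spot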
[11] = tested on: Plasmodium falciparum Sir2 (PF13_0152, Sir2A); assay: pfSir2 binders on small-molecule microarrays, primary screen, biochemical, small-molecule microarray, 635 nm fluorescence (AID 1098); conditions: small-molecule microarray binding, fluorescence 635 nm; higher = more signal;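 note: score merges spot fluorescence intensity with its signal-to-noise ratio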
[12] = small-molecule microarray binders of probe aDKK1, primary screen, biochemical, biotinylated probe, 635/667 nm fluorescence (AID 1099); conditions: higher = more signal;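 note: score merges 667nm spot fluorescence with signal to noise across triplicate slides; reference of the scale not given here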
[13] = small-molecule microarray binders of probe aCHRDL2, primary screen, biochemical, biotinylated probe, 635/667 nm fluorescence (AID 1100); conditions: higher = more signal
[14] = splicing luciferase reporter signal modulators, primary screen, spliceosome inhibition project, cell-based, HEK293, splice +/- reporter (AID 1101); conditions: luminescence, 24 h, higher = more signal, called active from +8 up or from −8 down;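 note: HEK293 cells carrying a splicing-competent luciferase reporter gene; test concentration not given here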
[15] = target: Fibroblast growth factor 10 (Homo sapiens) (UniProt O15520); assay: FGF10 binders on small-molecule microarrays, primary screen, biochemical, small-molecule microarray, 635 nm fluorescence (AID 1102); conditions: FGF10 binding, fluorescence 635 nm, higher = more signal
Sequence of Fibroblast growth factor 10 (Homo sapiens) (O15520 whole entry, looked up): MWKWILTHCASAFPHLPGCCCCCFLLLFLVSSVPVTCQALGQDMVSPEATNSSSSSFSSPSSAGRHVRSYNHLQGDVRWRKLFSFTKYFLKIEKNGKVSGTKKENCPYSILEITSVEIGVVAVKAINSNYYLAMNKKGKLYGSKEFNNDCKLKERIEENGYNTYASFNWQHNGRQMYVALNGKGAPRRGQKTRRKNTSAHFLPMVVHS

[16] = tested on: glycogen synthase kinase-3 (GSK3A per assay name; protocol says GSK3B); assay: GSK3 binders on small-molecule microarrays, primary screen, biochemical, small-molecule microarray, 635 nm fluorescence, GSK3A (AID 1103); conditions: small-molecule microarray binding, fluorescence 635 nm; higher = more signal; note: the record names both GSK3A and GSK3B
[17] = target: Epidermal growth factor receptor (Homo sapiens) (UniProt P00533); assay: EGFR binders on small-molecule microarrays, primary screen, biochemical, small-molecule microarray, 635 nm fluorescence (AID 1104); conditions: EGFR binding, higher = more signal;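 note: score merges 667 nm emission intensity with spot signal to noise over triplicate slides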
Sequence of Epidermal growth factor receptor (Homo sapiens) (P00533 whole entry, looked up): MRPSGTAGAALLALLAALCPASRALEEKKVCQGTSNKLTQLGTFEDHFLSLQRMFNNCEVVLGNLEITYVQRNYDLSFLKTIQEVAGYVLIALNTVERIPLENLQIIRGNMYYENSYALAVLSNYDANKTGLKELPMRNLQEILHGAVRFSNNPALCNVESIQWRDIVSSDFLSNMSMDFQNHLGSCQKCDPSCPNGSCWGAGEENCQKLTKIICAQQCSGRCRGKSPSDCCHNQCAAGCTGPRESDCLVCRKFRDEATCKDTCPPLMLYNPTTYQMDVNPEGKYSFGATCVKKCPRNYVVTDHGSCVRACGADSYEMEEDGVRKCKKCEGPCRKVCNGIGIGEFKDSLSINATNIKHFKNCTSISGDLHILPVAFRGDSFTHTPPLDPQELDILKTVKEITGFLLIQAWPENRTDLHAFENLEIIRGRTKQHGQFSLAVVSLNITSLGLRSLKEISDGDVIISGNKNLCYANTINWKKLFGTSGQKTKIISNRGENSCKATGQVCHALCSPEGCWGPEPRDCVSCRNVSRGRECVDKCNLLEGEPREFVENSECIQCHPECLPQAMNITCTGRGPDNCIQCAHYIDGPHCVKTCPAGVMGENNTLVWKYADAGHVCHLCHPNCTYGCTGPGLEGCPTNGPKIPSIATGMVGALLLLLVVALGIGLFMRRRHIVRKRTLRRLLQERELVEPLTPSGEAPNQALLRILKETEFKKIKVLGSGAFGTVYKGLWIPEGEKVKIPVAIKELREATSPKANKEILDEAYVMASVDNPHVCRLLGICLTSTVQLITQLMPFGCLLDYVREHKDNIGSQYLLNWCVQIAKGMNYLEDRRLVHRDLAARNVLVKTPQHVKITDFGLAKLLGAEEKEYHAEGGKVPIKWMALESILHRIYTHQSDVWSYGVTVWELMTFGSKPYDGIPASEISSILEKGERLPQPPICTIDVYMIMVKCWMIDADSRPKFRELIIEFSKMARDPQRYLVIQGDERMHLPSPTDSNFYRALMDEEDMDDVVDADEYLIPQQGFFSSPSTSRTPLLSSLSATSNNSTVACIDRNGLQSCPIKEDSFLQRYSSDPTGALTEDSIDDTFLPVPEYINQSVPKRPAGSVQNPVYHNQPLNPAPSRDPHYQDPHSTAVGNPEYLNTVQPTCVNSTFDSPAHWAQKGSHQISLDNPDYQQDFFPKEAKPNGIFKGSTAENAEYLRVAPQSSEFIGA

[18] = target: Follistatin-related protein 3 (Homo sapiens) (UniProt O95633); assay: FSTL3 binders on small-molecule microarrays, primary screen, biochemical, small-molecule microarray, 635 nm fluorescence (AID 1105); conditions: FSTL3 binding, higher = more signal;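 note: score merges emission near 667 nm and signal to noise per printed spot across three slides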
Sequence of Follistatin-related protein 3 (Homo sapiens) (O95633 whole entry, looked up): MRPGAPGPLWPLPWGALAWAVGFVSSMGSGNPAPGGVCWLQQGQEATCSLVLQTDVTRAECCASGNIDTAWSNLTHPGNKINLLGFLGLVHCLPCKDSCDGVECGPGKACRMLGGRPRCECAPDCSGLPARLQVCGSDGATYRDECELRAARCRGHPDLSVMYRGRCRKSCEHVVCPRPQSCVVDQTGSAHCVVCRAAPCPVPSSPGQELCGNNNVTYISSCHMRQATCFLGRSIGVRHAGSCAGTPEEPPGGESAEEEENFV

[19] = target: Dickkopf-related protein 1 (Homo sapiens) (UniProt O94907); assay: DKK1 binders on small-molecule microarrays, primary screen, biochemical, small-molecule microarray, 635 nm fluorescence scan (AID 1106); conditions: DKK1 binding, higher = more signal;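 note: score merges emission near 667 nm with signal to noise over three replicate slides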
Sequence of Dickkopf-related protein 1 (Homo sapiens) (O94907 whole entry, looked up): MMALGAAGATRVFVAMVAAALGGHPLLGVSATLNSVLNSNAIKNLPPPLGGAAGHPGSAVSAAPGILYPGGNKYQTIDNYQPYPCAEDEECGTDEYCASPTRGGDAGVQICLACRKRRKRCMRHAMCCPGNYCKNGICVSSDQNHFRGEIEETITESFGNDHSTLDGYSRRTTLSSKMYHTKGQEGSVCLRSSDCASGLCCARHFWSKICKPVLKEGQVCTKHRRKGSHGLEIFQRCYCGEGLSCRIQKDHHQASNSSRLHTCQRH

[20] = tested on: Inhibin beta A chain (activin A); assay: INHBA (activin A) binders on microarrays, primary screen, biochemical, small-molecule microarray, 635 nm fluorescence scan (AID 1107); conditions: small-molecule microarray binding, higher = more signal;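 note: mouse activin A protein probed at 4.33 µg/mL on printed slides; score merges bound-protein fluorescence near 667 nm with spot signal-to-noise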

SMILES | composite z-score [1] | z-score [2] | z-score [3] | z-score [4] | composite z-score [5] | z-score [6] | composite z-score [7] | composite z-score [8] | composite z-score [9] | composite z-score [10] | composite z-score [11] | composite z-score [12] | composite z-score [13] | z-score [14] | composite z-score [15] | composite z-score [16] | composite z-score [17] | composite z-score [18] | composite z-score [19] | composite z-score [20]
O=C(CS)NCCCCCNC(=O)[C@@H]1C[C@@H]2C(=O)N[C@@H](Cc3ccccc3)C(=O)N2[C@@H]1c1cccc(OCCO)c1 | 1.56 | 0.368 (inactive) | -0.653 (inactive) | 0.658 (inactive) | 3.04 | 0.142 (inactive) | -0.515 | 0.203 | 0.823 | -0.0271 | 1.74 | 0.0021 | 0.0402 | -0.345 (inactive) | 1.17 | 1.32 | 0.526 | 0.988 | 1.25 | -0.678
COCCOC(=O)N1C(=O)[C@@]2(c3ccccc31)[C@H](c1ccccc1OCCO)N1[C@H](c3ccccc3)[C@H](c3ccccc3)OC(=O)[C@H]1[C@@H]2C(N)=O | 1.56 | 1.83 (inactive) | 1.54 (inactive) | 3.59 (inactive) | 2.89 | 0.0834 (inactive) | 0.198 | 0.463 | 1.08 | 0.0258 | 1.28 | 0.701 | 0.74 | -2.08 (inactive) | 1.2 | 1.25 | 0.888 | 1.43 | 1.16 | 0.186
CN(C)CCCCNC(=O)[C@H]1C[C@H]2C(=O)N[C@@H](CCCC[N+](C)(C)C)C(=O)N2[C@H]1c1ccc(O)cc1 | 0.366 | -0.838 (inactive) | 0.0639 (inactive) | -0.682 (inactive) | -0.2 | 0.744 (inactive) | -0.0011 | -0.0923 | -0.529 | -0.194 | 1.26 | -0.209 | -0.328 | -1.48 (inactive) | -0.937 | -0.55 | -0.327 | -0.205 | 0.357 | 0.0643
COCCOC(=O)N1C(=O)[C@@]2(c3cc(C#CC4=CCCCC4)ccc31)[C@H](c1ccc(O)cc1)N1[C@H](c3ccccc3)[C@H](c3ccccc3)OC(=O)[C@H]1[C@@H]2C(=O)NC[C@H](O)c1ccccc1 | 1.56 | 1.44 (inactive) | 0.236 (inactive) | 3.15 (inactive) | 2.51 | 0.12 (inactive) | -0.003 | 0.782 | 1.07 | 0.0397 | 0.535 | 0.0353 | 0.129 | -0.586 (inactive) | 1.12 | 0.348 | 0.462 | 1.17 | 0.557 | 0.528
COc1cc(NN2C(C(O)C3CCCCC3)C=CC3C(=O)N(c4ccccc4)C(=O)C32)cc(OC)c1OC (stereo not given) | 0.955 | 0.93 (inactive) | 1.06 (inactive) | 0.408 (inactive) | 3.25 | -1.24 (inactive) | 0.167 | -0.273 | 1.07 | -0.0068 | 1.11 | 0.946 | 1.43 | -0.983 (inactive) | 0.448 | 0.893 | -0.455 | 0.722 | -1.37 | 0.591
C=C[C@@H](C)[C@@H](OC(=O)Nc1ccc(SC)cc1)c1ccc(OCCO)cc1 | 1.19 | 0.222 (inactive) | -1.58 (inactive) | -0.31 (inactive) | 1.92 | 1.41 (inactive) | -0.106 | 0.172 | 0.194 | 0.0348 | 1.4 | -0.289 | 0.753 | -1.01 (inactive) | 0.472 | 0.335 | 0.0159 | 0.426 | -0.185 | 0.0303
COCCOC(=O)N1C(=O)[C@@]2(c3cc(C#CCC(C(=O)OC)C(=O)OC)ccc31)[C@H](c1ccc(O)cc1)N1[C@H](c3ccccc3)[C@H](c3ccccc3)OC(=O)[C@H]1[C@@H]2C(=O)NC[C@H](O)c1ccccc1 | 1.38 | 0.326 (inactive) | -0.371 (inactive) | 0.875 (inactive) | 2.75 | 1.81 (inactive) | -0.0788 | 0.171 | 0.68 | 0.0153 | 0.542 | 0.362 | 0.181 | 0.579 (inactive) | 0.681 | 0.882 | 0.335 | 0.602 | 0.148 | 0.466
CCOC(=O)C[C@H]1[C@H](OC(=O)c2ccc(-c3ccccc3)cc2)[C@@H](NC(=O)Cc2ccc(OC)cc2)c2cc(OCCCO)ccc2N1C(=O)Cc1ccc(OC)cc1 | 0.287 | 1.09 (inactive) | -0.231 (inactive) | 1.63 (inactive) | 1.55 | 1.3 (inactive) | -0.0769 | -0.542 | -0.0636 | -0.094 | 0.064 | 0.288 | 0.723 | -0.0344 (inactive) | 0.244 | -0.602 | 0.0599 | -0.0955 | -0.276 | 0.38
CC(C)C[C@@H]1NC(=O)[C@@]23C(=O)N[C@@H](Cc4ccccc4)C2[C@H](C)[C@@]2(C)O[C@H]2C3/C=C/C/C=C\CNC(=O)[C@@H](C)NC1=O (stereo not given in full) | 0.5 | -0.939 (inactive) | -1.17 (inactive) | -1.35 (inactive) | -0.408 | 0.624 (inactive) | -0.178 | 0.33 | 0.195 | -0.131 | 1.72 | -0.416 | -0.601 | -1.34 (inactive) | -0.052 | -0.608 | 0.401 | 0.331 | 0.431 | 1.27
